From PubChem BioAssay
HT1080-NT tox – kills 2HG-producing HT-1080-NT fibrosarcoma cells; HT-1080-NT fibrosarcoma viability, CellTiter-Glo ATP luminescence, 48 h; Potency, µM (series often up to 46.1 µM), for inactives: at the highest dose activity, negative = less viability, most hits filed as cytotoxic; hit rate 1.6% among 360,000; AID 686970;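 further: NT is the 2HG producing partner of a matched IDH1 knockdown line; potency means the concentration at half of the fitted maximal effect; 0% = DMSO-treated cells and -100% = media-only wells without cells; nearly all actives have a fitted effect of over 55% in size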
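Fibrosarcoma NT cells, 750 per well in 5% FBS RPMI, were exposed to compound for 48 hours. Viability: CellTiter-Glo luminescence.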
DT40 TDP1 CPT – growth inhibition of DT40 Tdp1-/-;hTDP1 cells with camptothecin (screen for TDP1 inhibitors); chicken DT40 Tdp1-/-;hTDP1 cells + 20 nM CPT, ATP luminescence, 48 h; Potency, µM (highest dose often 46.2 µM), for inactives: top-dose activity change, negative = growth inhibition, most hits filed as inhibitors; hit rate 12% among 420,000; further: potency means the concentration at half of the fitted maximal effect; nearly all actives have a fitted effect of over 55% in size
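Chicken DT40 Tdp1-/- cells complemented with human TDP1, 400 cells/well, exposed to compounds plus 20 nM camptothecin for at least 48 h at 37 C; viability read as ATP content by CellTiter-Glo luminescence.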
DT40 TDP1 no CPT – qHTS for Inhibitors of human tyrosyl-DNA phosphodiesterase 1 (TDP1): qHTS in cells in absence of CPT. DT40 Tdp1-/- hTDP1 cells, no CPT, ATP luminescence, 48 h. Potency, µM (top dose mostly 46.2 µM), without a hit: at the top dose activity change, negative = growth inhibition, actives largely listed as inhibitors. hit rate 15% among 420,000; further: potency means the concentration at half of the fitted maximal effect; nearly all actives have a fitted effect of over 55% in size
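Compound effects on proliferation are scored in DT40 Tdp1-/-;hTDP1 cells in the absence of CPT. ATP levels (CellTiter-Glo luminescence) are recorded after a ≥48 hr, 37 °C incubation.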
ELG1 DNA repair – ELG1-dependent DNA repair inhibition. HEK293T ELG1-luciferase reporter, luminescence, 16 h; DNA damage induced by 5-fluorouridine. Potency, µM (highest dose often 46.1 µM), for the others: top-dose activity change, negative = inhibition, usual class: inhibitors. hit rate 2.3% among 330,000; further: potency means the concentration at half of the fitted maximal effect; nearly all actives have a fitted effect of over 55% in size
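HEK293T cells expressing luciferase-tagged ELG1 (2,000/well) received 5-Fluorouridine plus compound or DMSO for 16 hr at 37 °C. Luciferase was read by ONE-Glo luminescence after 30 min at room temperature.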
HT1080 IDH1KD tx – HT-1080 IDH1 knockdown cell toxicity (counter line); HT-1080 IDH1 knockdown viability, ATP luminescence, 48 h; Potency, µM (doses to about 46.1 µM), for inactives: at the top dose activity, negative = toxicity, usual class: cytotoxic; hit rate 2% among 360,000;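 further: potency means the concentration at half of the fitted maximal effect; 0% = DMSO wells and -100% = cell-free medium wells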
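% activity derives from luminescence (CellTiter-Glo), normalised to DMSO and no-cell wells. HT-1080-IDH1KD cells, 750/well, had 48 h compound exposure at 37 °C.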
IL-1B inflam inh – inhibitors of inflammasome signaling (IL-1 beta secretion); activity change, % at 57.5 µM; THP-1 LPS/ATP IL-1B secretion, AlphaLISA, 16 h; stronger effect = lower value; AID 743279; hit rate 4.7% among 360,000; in the data active means activity change below about -50%; inconclusive means mostly about -30% to -49%
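THP-1 cells pretreated 1 hr with compounds (up to 57.5 uM final), then stimulated with LPS (250 ng/mL final) plus ATP (1.25 mM final); secreted IL-1B measured by AlphaLISA after 16 hr, decreased signal indicating inhibition.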
The depositor's hits bear a star; i = inactive; u = inconclusive; x = no result shown. This is a sample that favours compounds with a hit; in the whole collection about 19% have one here. Unless noted, the call rests on the fitted dose curve; in most records, active means well fitted curve in the direction sought with a large enough effect; inconclusive means small, poorly fitted or top-dose-only effect, or another doubt; inactive means no such curve, though single readings can be large; an effect the other way counts as inactive or inconclusive. Unless noted, on the % scale 0 is the no-effect control and ±100 the full control effect.

SMILES	HT1080-NT tox	DT40 TDP1 CPT	DT40 TDP1 no CPT	ELG1 DNA repair	HT1080 IDH1KD tx	IL-1B inflam inh
CN(CC(=O)Nc1ccc(Cl)c(C(F)(F)F)c1)C(=O)c1cc(=O)c2ccccc2o1	u	u	u	-29.1%	-12.6%	18.5
COc1cc(C(=S)N2CCC(Cc3ccccc3)CC2)ccc1OCC(N)=O	-17.0%	-13.8%	u	11.3%	-16.7%	59.9
Cc1sc2ncnc(N3CCCCC3)c2c1C	-24.2%	u	-29.1%	u	-20.8%	21.3
Cc1ccc(C(NC(=O)C2CCN(CCOc3ccc(Cl)cc3)CC2)c2ccccn2)cc1 (stereo not given)	u	u	u	x	u	-70.3*
COc1ccccc1OC(C)C(=O)N1CCN(Cc2ccc3c(c2)OCO3)CC1 (stereo not given)	13.8%	5.0%	1.6%	0.3%	0.6%	-16.3
COC(=O)c1ccc(Cn2cc(Cl)cn2)o1	10.8%	1.9%	-2.6%	-0.7%	0.8%	-6.7
COc1ccccc1NC(=O)Cn1nnc(C(=O)NCCc2ccccc2)c1N	-9.3%	u	-23.8%	-10.5%	u	-5.4
COC(=O)c1sc(N)nc1CCNC(=O)OC(C)(C)C	17.9%	9.0%	-9.8%	x	17.5%	25.1
CCOc1ccc(NC(=O)CN2C(=O)NC(C)(c3ccc4c(c3)OCCCO4)C2=O)cc1OCC (stereo not given)	6.9%	-4.8%	-14.6%	x	7.8%	1.1
O=C(NCCCN1CCN(c2ccccc2)CC1)c1cc2c(s1)-c1ccccc1OC2	x	u	23.1µM*	x	x	x
COc1cc(/C=N/Nc2ccc(C(F)(F)F)cn2)cc(OC)c1O	u	u	18.4µM*	-4.7%	u	-13.0
Nc1cc(Cl)cc2c1-c1ccc(Cl)cc1C2	-12.9%	u	u	x	-13.1%	7.9
COc1ccccc1C(=O)N/C(=C/c1ccc(Br)cc1)C(=O)N1CCOCC1	-2.6%	-26.5%	u	x	-2.0%	8.0
NC1=NC[C@@H](Cc2ccc(O)cc2)N1CCCCC1CCCCC1	-21.2%	5.17µM*	3.66µM*	-1.9%	-27.0%	u
COc1ccc(Cl)cc1NC(=O)C1CCN(S(=O)(=O)c2ccc3c(c2)CC(C)N3C(C)=O)CC1 (stereo not given)	x	16.4µM*	20.6µM*	x	x	x
COC(=O)[C@]12CCCCC=C1N(Cc1ccccc1)C(=O)[C@H](CC(=O)N1CCN(C(=O)c3ccco3)CC1)C2	8.5%	u	u	x	13.6%	-3.2
Cc1ccc([C@H]2C[C@@H](n3cc(C4CC4)nn3)[C@H](O)CN2C(=O)c2cccs2)cc1	10.2%	0.3%	-17.1%	x	2.9%	4.3
COc1cc(OC)cc(C(=O)NC(C(=O)N2CCc3ccccc3C2)C(C)C)c1 (stereo not given)	u	20.6µM*	u	u	u	31.4
N=c1n(CC(=O)c2ccc(Br)s2)c2ccccc2n1Cc1ccccc1	-0.8%	5.17µM*	4.61µM*	u	-2.8%	-103.9*
COc1cc(OC)cc(N2C(=O)CC(N3CCC(C(=O)N4CCCCC4)CC3)C2=O)c1 (stereo not given)	-4.5%	-12.9%	-4.7%	19.6%	12.8%	i
CC(=O)NCCNc1ncncc1-c1ccccc1CN(C)C	x	8.9%	1.1%	x	x	x
O=C(CN1C(=O)S/C(=C\C=C\c2ccccc2)C1=O)Nc1ccccc1C(=O)O	18.8%	-11.6%	-18.3%	3.1%	5.0%	0.3
CC(C)[C@H]1CN=C2N(C[C@H](C)NC(=O)CCC3CCCCC3)[C@H](Cc3ccc(O)cc3)CN21	-22.4%	6.51µM*	6.51µM*	-6.9%	u	0.0
Nc1c(S(=O)(=O)c2cccs2)c2nc3ccccc3nc2n1/N=C/c1cccc(O)c1	u	13µM*	u	18.4µM*	20.6µM*	-79.8*
COc1ccc(NC(=S)N2CCC3CC2c2c(Cl)cccc23)c(OC)c1 (stereo not given)	-7.3%	u	u	x	-3.7%	13.2
SMILES	HT1080-NT tox	DT40 TDP1 CPT	DT40 TDP1 no CPT	ELG1 DNA repair	HT1080 IDH1KD tx	IL-1B inflam inh
COc1ccc(S(=O)(=O)N2CCN(Cc3ccc4c(c3)OCO4)CC2)cc1OC	x	-4.5%	-29.3%	x	x	x
CCC(C)NC(=O)c1ccc2c(c1)N=C(C)c1cc(C)ccc1S2 (stereo not given)	x	3.26µM*	5.17µM*	x	x	x
O=C(/C=C/c1ccccc1Cl)c1cccnc1	u	7.31µM*	16.4µM*	u	u	u
CCCCNC(=O)C(NC(=O)Cc1cc(OC)cc(OC)c1)C(=O)c1ccccc1 (stereo not given)	8.3%	u	u	x	11.8%	-8.0
CCCC1=Nc2cc(C(=O)NCc3ccc(OC)cc3)ccc2Sc2ccc(C)cc21	x	14.6µM*	9.2µM*	x	x	x
COc1cc2nc(C3CCC3)n(NC(=O)C3CCCC(OC)C3)c(=O)c2cc1OC (stereo not given)	16.5%	-33.2%	-19.9%	-2.3%	-3.1%	-13.8
CCCOc1ccc(C(=O)NC(=S)NNC(=O)c2c(-c3ccccc3)noc2C)cc1	u	23.1µM*	u	7.3µM*	u	73.8
COc1cc(Nc2nc3ccccc3nc2NS(=O)(=O)c2ccc([N+](=O)[O-])cc2)cc(OC)c1OC	-18.6%	10.3µM*	u	16.4µM*	-5.6%	-12.1
CS(=O)(=O)N1CCC(C(=O)Nc2ccc(F)c(Cl)c2)CC1	18.7%	12.5%	u	-0.3%	-0.9%	-14.5
CCOC(=O)c1c(S(=O)(=O)NCC(=O)Nc2ccc(F)cc2)c(C)n(C)c1C	-1.0%	8.7%	22.0%	-0.6%	-3.9%	-2.4
